The text below walks through data of PubChem BioAssay (NCI).

Common to all, as to assay: NCI-60 one-dose screen, 48 h (100 = growth as untreated, 0 = no growth, -100 = all killed)
Conditions in all cases: 10 µM unless noted

In test [1] the test system is DU-145 prostate.
Test [2] has as its system K-562 leukemia.
The test system of test [3] is MALME-3M melanoma.
Test [4] relates to MDA-MB-231 breast.
In test [5] the test system is RXF 393 renal.
For test [6], the system named is SF-268 CNS.
In test [7] the test system is SF-295 CNS.
Test [8] deals with SF-539 CNS.
Test [9] has as its system M14 melanoma.
The subject of test [10] is UACC-257 melanoma.

About 83,000 compounds went through this panel and 20% of them were active in at least one assay; those are over-represented in the sample as a whole.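 Testing used 96-well plates and a 48-hour single-concentration exposure. Example: -40 means 40% of the starting cells died.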 A number with no mark means an inactive call. Calls of active or inactive are those of the source. Rule for the calls: active = growth percent below 10; inactive = the rest.

For the compound `Cc1ccc(C(=O)C(Br)C(Br)c2ccccc2)cc1` (stereo not given), the growth in [1] is 85.9%; in test [2], 50.9%; in [3] it was 88.3%; in [4] it was 99.9%; in test [5] it was 79.3%; in test [6] it was 95.7%. The growth in test [7] was 97.9%; in test [8], 100%; in test [9], 101%.
With `COC(=O)c1cc(Nc2ccc(O)c3c2C(=O)c2c([N+](=O)[O-])ccc(O)c2C3=O)cc(C(=O)OC)c1`, the growth is -59.1% (active) in test [1]; 72.9% in [2]; -51.1% (active) in [3]; 90.4% in test [4]; 51.9% in test [5]; 55.1% in test [6]. Besides, the figures for the growth in test [8], in [10] and in test [9] were 84%, 12.1% and -66.5% (active), respectively.
In the case of `O=C(NC(=S)NNC(=S)NNc1ccccc1)c1ccccc1`, the growth is 98% in [1]; 9.51% (active) in test [2]; 25.5% in [3]; 78.2% in test [4]; 62.8% in test [5]; 59.5% in [6]. The growth is 6.98% (active) in test [7], 25.5% in [8] and 71.7% in test [9].
Turning to `CCCCCCCCC(=O)Nc1ccc(O)cc1`, the growth in test [1] is 103%; in [2], 91.2%; in test [3], 87.7%; in test [4] it was 92.1%; in test [5], 101%; in test [6] it was 92%. Also, the growth in test [7] was 101%; in test [8], 88.9%; in test [9] it was 107%.
For the compound `CCC(C)(CC)c1ccc(O)c(C)c1`, the growth in [1] was 114%; in [2], 114%; in [3], 99.8%; in [4], 106%; in [5], 108%; in test [6], 109%. Moreover, the figures for the growth in test [7], in [8] and in test [9] were 105%, 100% and 99.7%, respectively.
For `CCN(CC)C(=O)C1(C)CCCC2(C)c3cc(OC(C)=O)ccc3CCC12` (stereo not given), the growth in [1] was 99.9%; in [2], 58.6%; in test [3], 86.4%; in test [4], 103%; in test [5], 92%; in test [6], 86.5%. In addition, the growth in test [7] is 85.1%; in [8], 89.2%; in test [9], 112%.
As for `CCOc1ccc(Br)cc1/C=C(\C#N)c1ccc([N+](=O)[O-])cc1`, the growth was 80.4% in test [1]; 80.6% in [2]; 62.2% in test [3]; 61.2% in test [4]; 66.7% in [5]; 60.9% in [6]. For the same compound, the values for the growth in test [7], in [8] and in test [9] were 76.5%, 81.1% and 101%, respectively.
On to `OCCN1CCN(CC/C=C2/c3ccccc3Sc3ccc(C(F)(F)F)cc32)CC1`, for which the growth was 82.7% in [1]; 6.74% (active) in test [2]; 69% in test [3]; 80.7% in test [4]; 59.6% in test [5]; 70.7% in [6]. Further, the growth in [7] was 88.7%; in test [8], 87.6%; in test [9], 58.5%.
On to `CCCCN(CCCC)c1ccc(C(=O)O)cc1`, for which the growth in [1] was 101%; in test [2], 107%; in test [3] it was 74%; in test [4], 120%; in [5], 105%; in test [6], 101%. Besides, the figures for the growth in test [7], in test [8] and in test [9] were 97.7%, 109% and 103%, respectively.
In the case of `CSc1nc(N)n2nccc2n1`, the growth in test [1] is 117%; in [2], 96.6%; in [3], 95.3%; in [4] it was 100%; in [5] it was 112%; in test [6], 118%. Moreover, the growth is 95.7% in test [7] and 101% in [9].
For the compound `C[C@]12CC[C@H]3[C@@H](CC[C@H]4C[C@@H](O)CC[C@@]43C)[C@@H]1CC(=O)C2`, the growth in test [1] was 107%; in test [2], 94.1%; in [3] it was 163%; in test [4], 112%; in test [5], 118%; in test [6] it was 97.9%. The growth in test [8] was 92.7%; in [10] it was 104%; in test [9], 108%.
On to `CCCCCCC(C(=O)OCC)(C(=O)OCC)C1CCCCCC1`, for which the growth in [1] was 120%; in test [2] it was 100%; in test [3], 108%; in test [4] it was 101%; in test [5], 104%; in test [6] it was 121%. Besides, the growth in test [7] was 105%; in test [8], 92.8%; in test [9], 106%.
Take `CC(C)(C)c1cc(C[P+](c2ccc(Cl)cc2)(c2ccc(Cl)cc2)c2ccc(Cl)cc2)cc(C(C)(C)C)c1O`: the growth in test [1] is 108%; in test [2], 32.4%; in test [3], 37.4%; in [4], 102%; in [5], 68%; in test [6], 99.1%. The results for the growth in [7], in test [8] and in test [9] were 91.9%, 105% and 106%, respectively.
Take `CNc1nc2ncn(C)c2c(=O)[nH]1`: the growth in [1] is 106%; in test [2], 65.5%; in [3], 98.8%; in test [4] it was 90.9%; in [5], 106%; in test [6], 95.5%. In addition, the results for the growth in [7], in [8] and in [9] were 101%, 96.2% and 112%, respectively.
